Assay results published in the supplement of paper PMC4466140.

What follows are binders tested against AgAbp1 (assay: SPOT peptide array binding signal intensity (averaged, normalized) (arbitrary units (background-subtracted, floor 0; scale differs between SH3 domains)); higher = stronger binding of the SH3 domain to the peptide).
Procedure, shortened: (§1)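 The binding signal is the normalized, background-subtracted spot intensity averaged over replicates; its arbitrary units differ between domains. It was obtained by incubating 10 μg/ml GST-fused SH3 domains from four yeast species overnight at 4°C in TBS-based blocking buffer on cellulose membranes with synthetic 15-mer peptides, cysteines replaced by serines, then detecting with anti-GST antibody, HRP anti-mouse secondary and luminol.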
In the case of VTHRLRISIPGITGR, the “SPOT peptide array binding signal intensity” value is reported as 9.

These binders were tested against AgBbc1 in the same assay as above.
Procedure, shortened: as §1
With VTHRLRISIPGITGR the “SPOT peptide array binding signal intensity” value was 193.

The binders below were run against AgBem1-D1 in the same assay as above.
Procedure, shortened: as §1
VTHRLRISIPGITGR was tested, and the “SPOT peptide array binding signal intensity” value was 126.

The binders below were run against AgBzz1-D1 in the same assay as above.
Procedure, shortened: as §1
For VTHRLRISIPGITGR, the “SPOT peptide array binding signal intensity” value was 58.

What follows are binders tested against AgBzz1-D2 in the same assay as above.
Procedure, shortened: as §1
VTHRLRISIPGITGR was tested, and the “SPOT peptide array binding signal intensity” value was 136.

What follows are binders tested against AgCyk3 in the same assay as above.
Procedure, shortened: as §1
For VTHRLRISIPGITGR, the “SPOT peptide array binding signal intensity” value was 25.

What follows are binders tested against AgFus1 in the same assay as above.
Procedure, shortened: as §1
For VTHRLRISIPGITGR, the “SPOT peptide array binding signal intensity” value was 1200.

These binders were tested against AgHof1 in the same assay as above.
Procedure, shortened: as §1
In the case of VTHRLRISIPGITGR, the “SPOT peptide array binding signal intensity” value is reported as 20.8.

The binders below were run against AgHse1 in the same assay as above.
Procedure, shortened: as §1
In the case of VTHRLRISIPGITGR, the “SPOT peptide array binding signal intensity” value is reported as 650.

What follows are binders tested against AgLsb1 in the same assay as above.
Procedure, shortened: as §1
For VTHRLRISIPGITGR, the “SPOT peptide array binding signal intensity” value was 4.5.

These binders were tested against AgLsb4 in the same assay as above.
Procedure, shortened: as §1
VTHRLRISIPGITGR was tested, and the “SPOT peptide array binding signal intensity” value was 430.

Each binder was assayed against AgMyo5 in the same assay as above.
Procedure, shortened: as §1
With VTHRLRISIPGITGR the “SPOT peptide array binding signal intensity” value was 1.75.

Each binder was assayed against AgNbp2 in the same assay as above.
Procedure, shortened: as §1
For VTHRLRISIPGITGR, the “SPOT peptide array binding signal intensity” value was 123.

The binders below were run against AgRvs167 in the same assay as above.
Procedure, shortened: as §1
In the case of VTHRLRISIPGITGR, the “SPOT peptide array binding signal intensity” value is reported as 20.

These binders were tested against AgSho1 in the same assay as above.
Procedure, shortened: as §1
VTHRLRISIPGITGR was tested, and the “SPOT peptide array binding signal intensity” value was 146.

These binders were tested against AgSla1-D1-D2 in the same assay as above.
Procedure, shortened: as §1
For VTHRLRISIPGITGR, the “SPOT peptide array binding signal intensity” value was 88.

Each binder was assayed against AgSla1-D3 in the same assay as above.
Procedure, shortened: as §1
For VTHRLRISIPGITGR, the “SPOT peptide array binding signal intensity” value was 3.

The binders below were run against CaAbp1-D1 in the same assay as above.
Procedure, shortened: as §1
VTHRLRISIPGITGR was tested, and the “SPOT peptide array binding signal intensity” value was 286.

Each binder was assayed against CaAbp1-D2 in the same assay as above.
Procedure, shortened: as §1
In the case of VTHRLRISIPGITGR, the “SPOT peptide array binding signal intensity” value is reported as 146.

What follows are binders tested against CaBbc1 in the same assay as above.
Procedure, shortened: as §1
For VTHRLRISIPGITGR, the “SPOT peptide array binding signal intensity” value was 234.

Each binder was assayed against CaBem1-D1 in the same assay as above.
Procedure, shortened: as §1
In the case of VTHRLRISIPGITGR, the “SPOT peptide array binding signal intensity” value is reported as 36.

The binders below were run against CaBzz1-D1 in the same assay as above.
Procedure, shortened: as §1
With VTHRLRISIPGITGR the “SPOT peptide array binding signal intensity” value was 252.

These binders were tested against CaBzz1-D2 in the same assay as above.
Procedure, shortened: as §1
For VTHRLRISIPGITGR, the “SPOT peptide array binding signal intensity” value was 114.

What follows are binders tested against CaCyk3 in the same assay as above.
Procedure, shortened: as §1
In the case of VTHRLRISIPGITGR, the “SPOT peptide array binding signal intensity” value is reported as 39.5.

The binders below were run against CaFus1 in the same assay as above.
Procedure, shortened: as §1
In the case of VTHRLRISIPGITGR, the “SPOT peptide array binding signal intensity” value is reported as 1410.

What follows are binders tested against CaHof1 in the same assay as above.
Procedure, shortened: as §1
VTHRLRISIPGITGR was tested, and the “SPOT peptide array binding signal intensity” value was 1.75.

Each binder was assayed against CaHse1 in the same assay as above.
Procedure, shortened: as §1
In the case of VTHRLRISIPGITGR, the “SPOT peptide array binding signal intensity” value is reported as 56.8.

What follows are binders tested against CaLsb1 in the same assay as above.
Procedure, shortened: as §1
VTHRLRISIPGITGR was tested, and the “SPOT peptide array binding signal intensity” value was 1.25.

The binders below were run against CaLsb4 in the same assay as above.
Procedure, shortened: as §1
For VTHRLRISIPGITGR, the “SPOT peptide array binding signal intensity” value was 47.5.

Each binder was assayed against CaMyo5 in the same assay as above.
Procedure, shortened: as §1
For VTHRLRISIPGITGR, the “SPOT peptide array binding signal intensity” value was 34.

What follows are binders tested against CaNbp2 in the same assay as above.
Procedure, shortened: as §1
In the case of VTHRLRISIPGITGR, the “SPOT peptide array binding signal intensity” value is reported as 882.

Each binder was assayed against CaRvs167 in the same assay as above.
Procedure, shortened: as §1
In the case of VTHRLRISIPGITGR, the “SPOT peptide array binding signal intensity” value is reported as 640.

The binders below were run against CaRvs167-3 in the same assay as above.
Procedure, shortened: as §1
For VTHRLRISIPGITGR, the “SPOT peptide array binding signal intensity” value was 2060.

These binders were tested against CaSho1 in the same assay as above.
Procedure, shortened: as §1
For VTHRLRISIPGITGR, the “SPOT peptide array binding signal intensity” value was 1000.

These binders were tested against CaSla1-D1-D2 in the same assay as above.
Procedure, shortened: as §1
In the case of VTHRLRISIPGITGR, the “SPOT peptide array binding signal intensity” value is reported as 16.

What follows are binders tested against CaSla1-D3 in the same assay as above.
Procedure, shortened: as §1
In the case of VTHRLRISIPGITGR, the “SPOT peptide array binding signal intensity” value is reported as 252.

What follows are binders tested against ScAbp1 in the same assay as above.
Procedure, shortened: as §1
In the case of VTHRLRISIPGITGR, the “SPOT peptide array binding signal intensity” value is reported as 9.

The binders below were run against ScBbc1 in the same assay as above.
Procedure, shortened: as §1
For VTHRLRISIPGITGR, the “SPOT peptide array binding signal intensity” value was 16.2.

These binders were tested against ScBem1-D1 in the same assay as above.
Procedure, shortened: as §1
With VTHRLRISIPGITGR the “SPOT peptide array binding signal intensity” value was 33.5.

These binders were tested against ScBzz1-D1 in the same assay as above.
Procedure, shortened: as §1
With VTHRLRISIPGITGR the “SPOT peptide array binding signal intensity” value was 44.5.

These binders were tested against ScBzz1-D2 in the same assay as above.
Procedure, shortened: as §1
For VTHRLRISIPGITGR, the “SPOT peptide array binding signal intensity” value was 374.

These binders were tested against ScCyk3 in the same assay as above.
Procedure, shortened: as §1
In the case of VTHRLRISIPGITGR, the “SPOT peptide array binding signal intensity” value is reported as 82.

Each binder was assayed against ScFus1 in the same assay as above.
Procedure, shortened: as §1
With VTHRLRISIPGITGR the “SPOT peptide array binding signal intensity” value was 1730.

These binders were tested against ScHof1 in the same assay as above.
Procedure, shortened: as §1
With VTHRLRISIPGITGR the “SPOT peptide array binding signal intensity” value was 1.

What follows are binders tested against ScHse1 in the same assay as above.
Procedure, shortened: as §1
With VTHRLRISIPGITGR the “SPOT peptide array binding signal intensity” value was 1450.

These binders were tested against ScLsb1 in the same assay as above.
Procedure, shortened: as §1
For VTHRLRISIPGITGR, the “SPOT peptide array binding signal intensity” value was 65.

These binders were tested against ScLsb2 in the same assay as above.
Procedure, shortened: as §1
For VTHRLRISIPGITGR, the “SPOT peptide array binding signal intensity” value was 25.

The binders below were run against ScLsb3 in the same assay as above.
Procedure, shortened: as §1
With VTHRLRISIPGITGR the “SPOT peptide array binding signal intensity” value was 327.

Each binder was assayed against ScLsb4 in the same assay as above.
Procedure, shortened: as §1
With VTHRLRISIPGITGR the “SPOT peptide array binding signal intensity” value was 42.

The binders below were run against ScMyo3 in the same assay as above.
Procedure, shortened: as §1
For VTHRLRISIPGITGR, the “SPOT peptide array binding signal intensity” value was no more than 0.

What follows are binders tested against ScMyo5 in the same assay as above.
Procedure, shortened: as §1
VTHRLRISIPGITGR was tested, and the “SPOT peptide array binding signal intensity” value was 1.75.

The binders below were run against ScNbp2 in the same assay as above.
Procedure, shortened: as §1
In the case of VTHRLRISIPGITGR, the “SPOT peptide array binding signal intensity” value is reported as 295.

The binders below were run against ScPex13 in the same assay as above.
Procedure, shortened: as §1
With VTHRLRISIPGITGR the “SPOT peptide array binding signal intensity” value was 7.5.

These binders were tested against ScRvs167 in the same assay as above.
Procedure, shortened: as §1
In the case of VTHRLRISIPGITGR, the “SPOT peptide array binding signal intensity” value is reported as 45.2.

Each binder was assayed against ScSho1 in the same assay as above.
Procedure, shortened: as §1
In the case of VTHRLRISIPGITGR, the “SPOT peptide array binding signal intensity” value is reported as 946.

These binders were tested against ScSla1-D1-D2 in the same assay as above.
Procedure, shortened: as §1
In the case of VTHRLRISIPGITGR, the “SPOT peptide array binding signal intensity” value is reported as 159.

What follows are binders tested against ScSla1-D3 in the same assay as above.
Procedure, shortened: as §1
VTHRLRISIPGITGR was tested, and the “SPOT peptide array binding signal intensity” value was 46.

The binders below were run against SpAbp1-D1 in the same assay as above.
Procedure, shortened: as §1
With VTHRLRISIPGITGR the “SPOT peptide array binding signal intensity” value was 95.5.

The binders below were run against SpBbc1 in the same assay as above.
Procedure, shortened: as §1
With VTHRLRISIPGITGR the “SPOT peptide array binding signal intensity” value was 32.8.

These binders were tested against SpBzz1-D1 in the same assay as above.
Procedure, shortened: as §1
With VTHRLRISIPGITGR the “SPOT peptide array binding signal intensity” value was 396.

The binders below were run against SpBzz1-D2 in the same assay as above.
Procedure, shortened: as §1
VTHRLRISIPGITGR was tested, and the “SPOT peptide array binding signal intensity” value was no more than 0.

These binders were tested against SpCyk3 in the same assay as above.
Procedure, shortened: as §1
With VTHRLRISIPGITGR the “SPOT peptide array binding signal intensity” value was 9.

What follows are binders tested against SpHof1 in the same assay as above.
Procedure, shortened: as §1
With VTHRLRISIPGITGR the “SPOT peptide array binding signal intensity” value was 353.

What follows are binders tested against SpHof1-2 in the same assay as above.
Procedure, shortened: as §1
VTHRLRISIPGITGR was tested, and the “SPOT peptide array binding signal intensity” value was 71.

These binders were tested against SpHof1-3 in the same assay as above.
Procedure, shortened: as §1
For VTHRLRISIPGITGR, the “SPOT peptide array binding signal intensity” value was 594.

Each binder was assayed against SpHse1 in the same assay as above.
Procedure, shortened: as §1
VTHRLRISIPGITGR was tested, and the “SPOT peptide array binding signal intensity” value was 526.

These binders were tested against SpLsb1 in the same assay as above.
Procedure, shortened: as §1
VTHRLRISIPGITGR was tested, and the “SPOT peptide array binding signal intensity” value was 8.25.

These binders were tested against SpLsb4 in the same assay as above.
Procedure, shortened: as §1
VTHRLRISIPGITGR was tested, and the “SPOT peptide array binding signal intensity” value was 42.

The binders below were run against SpMyo1 in the same assay as above.
Procedure, shortened: as §1
For VTHRLRISIPGITGR, the “SPOT peptide array binding signal intensity” value was 1.

Each binder was assayed against SpNbp2 in the same assay as above.
Procedure, shortened: as §1
For VTHRLRISIPGITGR, the “SPOT peptide array binding signal intensity” value was 1510.

Each binder was assayed against SpPex13 in the same assay as above.
Procedure, shortened: as §1
In the case of VTHRLRISIPGITGR, the “SPOT peptide array binding signal intensity” value is reported as 17.

These binders were tested against SpRvs167 in the same assay as above.
Procedure, shortened: as §1
VTHRLRISIPGITGR was tested, and the “SPOT peptide array binding signal intensity” value was 68.8.

These binders were tested against SpSla1-D1-D2 in the same assay as above.
Procedure, shortened: as §1
In the case of VTHRLRISIPGITGR, the “SPOT peptide array binding signal intensity” value is reported as no more than 0.

These binders were tested against SpSla1-D3 in the same assay as above.
Procedure, shortened: as §1
In the case of VTHRLRISIPGITGR, the “SPOT peptide array binding signal intensity” value is reported as 10.
